# ChEMBL document CHEMBL3988442, “University of Dundee, Small-Polar-MMV Screening Library” (2021)
# Screen size: about 38,000 compounds; about 1,200 (3.2%) showed an effect of 50% or more. The median lay at about -58%. The full list was thinned out, with strong results kept by preference.
# Test system: Plasmodium falciparum
# Experiment: Calibr Malaria Delayed Death Assay SOP
# Format: functional, organism-based
# Set-up: scale not given: in the data most compounds retested in dose-response had high values
# Conditions: concentration 4.99e-06 (unit not given; other assays of the set use mol/L)
row,SMILES,Percent Effect [%]
1,Cc1ccoc1C(=O)N1Cc2c(CN3CCCCC3)nn(C)c2C1.O=CO,-35.59
2,Cc1nc2c(c(NCc3ccc(-c4ccccn4)s3)n1)CCNCC2,73.48
3,CCS(=O)(=O)CCNC(=O)NC(C)c1cc(C)sc1C (stereo not drawn),-122.2
4,Cc1nc[nH]c1CN1CCC(C2CCN(CCc3ccccc3)C2)CC1 (stereo not drawn),9.569
5,O=c1[nH][nH]cc1-c1ccnc(NCCc2ccc(F)cc2)n1,-53.75
6,COc1ccc(C(O)CN2CC(n3cc(C)cn3)C2)cc1 (stereo not drawn),19.27
7,Cc1cc(NC(=O)N2CCCC2CN2CCOCC2)nn1C (stereo not drawn),-54.38
8,Fc1ccc(CN2CCC3(CCCN(c4nncs4)C3)C2)cc1.O=C(O)C(F)(F)F (stereo not drawn),-107.3
9,CC(C)(C)NC(=O)C1CCCCN1Cc1nccn1CC(F)(F)F (stereo not drawn),-48.44
10,CN(C)C(=O)N1CCCC2(CCN(Cc3ccc(Cl)c(F)c3)C2)C1 (stereo not drawn),40.95
11,CS(=O)(=O)NCC1CCCN(Cc2ccc(F)c3cccnc23)C1 (stereo not drawn),9.25
12,COC(=O)[C@@H]1Cc2[nH]cnc2CN1Cc1cc2ccccc2o1,-36.16
13,COc1ccc(CNCCC(=O)N2CCc3sccc3C2)cc1O,34.01
14,O=C(O)C(F)(F)F.O=C(O)C(F)(F)F.O=C(O)C(F)(F)F.c1cc(CN2CCCC23CCCN(Cc2ccoc2)C3)ccn1 (stereo not drawn),-115.9
15,CCN1CCC2(CC1)CN(C(=O)c1cccnc1)c1ccc(Cl)cc12.O=C(O)C(F)(F)F.O=C(O)C(F)(F)F,9.219
16,C1=C(CNC2CCc3ncnn3C2)COc2ccccc21 (stereo not drawn),-78.33
17,Cc1cc2nc(-c3cn(C4CCNCC4)nn3)[nH]c2cc1C,87.17
18,Cc1cc(C)n(C2CN(CC(O)c3cc(F)ccc3F)C2)n1 (stereo not drawn),84.13
19,Cc1cc(NS(=O)(=O)c2cccs2)ccc1-n1cccc1C(=O)O,-24.74
20,Cc1nc2c(c(NCC(O)c3ccccc3Cl)n1)CCNCC2 (stereo not drawn),26.14
21,CC(NCc1ccc(C(N)=O)cc1)c1ccc(Cl)c(Cl)c1.Cl (stereo not drawn),4.882
22,CC(Oc1ccc2c(c1)OCO2)C(=O)Nc1ccon1 (stereo not drawn),-56.4
23,CCC(=O)NCC(=O)NCc1cc(Br)ccc1OC(F)F,4.46
24,NC(=O)Cc1ccc(OCc2noc(C(=O)N3CCCC3)n2)cc1,-126.1

row,SMILES,Percent Effect [%]
1,CC(=O)N1CCCN(S(=O)(=O)c2cc3ccccc3o2)CC1,-136.3
2,O=C(C1CCOCC1)N1CCC2(CC1)CN(c1ccsc1)C(=O)CO2,-132.3
3,CO[C@@H]1CCN(Cc2nccs2)C[C@@H]1Cc1cccc(C)c1.O=C(O)C(F)(F)F,-13.39
4,CN1CCCC1CCn1ccnc1-c1nc2ccccc2[nH]1 (stereo not drawn),72.06
5,O=C(O)C(F)(F)F.c1cnc(N2CCC3(CCN(CC4CCOC4)CC3)C2)nc1 (stereo not drawn),-17.94
6,Cc1ccc([C@]2(O)CC[C@H]3CN(Cc4cccnc4)C[C@H]32)nc1,-69.34
7,COc1cccc(CN2CCCC(Nc3cccc(F)c3)C2)c1O (stereo not drawn),66.55
8,CN(C)c1ccc(C(CNS(=O)(=O)c2cccs2)N2CCCC2)cc1 (stereo not drawn),52.34
9,N#CCCN(CCC#N)Cc1ccc(Br)c2cccnc12,-154.3
10,CC(NC(=O)C1CN(c2ncnc3c2nnn3C)C1)c1ccccc1 (stereo not drawn),-135.3
11,CN(C)S(=O)(=O)N1CC[C@]2(O)CCN(Cc3cccc(F)c3)C[C@@H]2C1,18.33
12,CCC(c1ccc(F)cc1)N1CCn2c(CO)nnc2C1 (stereo not drawn),-61.64
13,CN(C)CCNC(=O)c1nc2c(s1)CCCN2C(=O)C1CC1.O=C(O)C(F)(F)F,21.8
14,COc1c(CNC2CCOc3ccccc32)c(C(C)C)nn1C (stereo not drawn),-23.6
15,Cc1nc(Oc2ccccc2F)sc1C(=O)O,-115.2
16,CC1CCN(C(CNC(=O)CCn2cccn2)c2cccs2)CC1 (stereo not drawn),-77
17,Cc1nnsc1C(=O)NCc1cccnc1N(C)Cc1ccccc1,-61.52
18,COc1ccc(CN2CCNC(=O)CC2)cc1SC(F)(F)F,74.78
19,COCCC1COC2(CCN(C(=O)c3cccnc3)CC2)C1.O=C(O)C(F)(F)F (stereo not drawn),-117.3
20,CN1CCOC(CNCc2cccc(OC(F)(F)F)c2)C1 (stereo not drawn),1.205
21,NC(=O)CCNC(=O)C1(N2CCCCC2)Cc2ccccc2C1,-32.27
22,COc1ccccc1CN(Cc1cccc(C)c1)C(=O)[C@@H](N)CC(=O)O,-17.66
23,COC(=O)CC(NC(=O)c1cc(OC)c2c(c1)OCCO2)c1cccs1 (stereo not drawn),-83.17
24,CCn1ncc2c1CCCC2NCC1=Cc2ccccc2OC1 (stereo not drawn),-139.8

row,SMILES,Percent Effect [%]
1,O=C1N(Cc2ccc(F)c(F)c2)CCCC1(O)CNCc1ncc[nH]1 (stereo not drawn),-127.8
2,COc1cc(-c2ccc(F)c3c2OC(CN)C3)cc(OC)c1OC (stereo not drawn),-14
3,Cc1oncc1C(=O)NCC1(O)CCc2ccccc2C1 (stereo not drawn),-85.49
4,CS(=O)(=O)N1CCc2c(cccc2NC(=O)NC2CCCC2)C1,-76.44
5,Cc1noc(C2CCC3(CCN(C(=O)c4ccnnc4)CC3)O2)n1 (stereo not drawn),-55.26
6,Cc1cccc(NC(=O)[C@@H]2CCCN2Cc2nc3ccccc3o2)n1,-70.67
7,NC(=O)c1ccc(N2CCCCC2)c(NC(=O)c2cc(Br)ccc2Cl)c1,-37.22
8,O=C1CC(CNc2cncc(Br)c2)c2ccccc2N1 (stereo not drawn),9.989
9,COc1cccc(-c2cc(C(=O)NCCCn3cnnc3)[nH]n2)c1,-185.9
10,Cc1noc(Cl)c1CCC(=O)N1CCN(c2ccccc2)CC1,51.57
11,CCC(C)NC(=O)Cn1ncc2c1c(C)nn2CC (stereo not drawn),-14.73
12,CCNc1ccnc(N2Cc3cnc(CC(C)C)nc3C2)n1,74.44
13,c1ccc(Cc2noc(CCNC3CCOC4(CCOCC4)C3)n2)cc1 (stereo not drawn),-44.81
14,Cn1cc(CCNC(=O)c2cc3ccccc3nc2N2CCCC2)cn1,-91.24
15,Cc1noc(-c2ccnc(N3CCC(CN4CCOCC4)CC3)c2)n1,-57.29
16,O=C(Nc1cnccn1)[C@H]1CC[C@@H]2[C@@H](CCN2Cc2ccccn2)O1.O=C(O)C(F)(F)F,-97.13
17,O=C(Cn1cc(C2CC2)nn1)N(Cc1cccs1)CC1CCCO1 (stereo not drawn),-9.508
18,Fc1ccc(CN2CCC3(CC2)CN(c2ccccn2)CCO3)cc1.O=C(O)C(F)(F)F.O=C(O)C(F)(F)F,46.67
19,Cc1ccc(C(=O)N2CC(Oc3ccccc3C)C2)s1,-70.19
20,COC(=O)CC(c1ccc(O)c(Cl)c1)c1oc(C)cc(=O)c1O (stereo not drawn),-28.31
21,CN(Cc1ccccc1)c1ncccc1CNC1CCC1,69.98
22,Cc1nc(CNc2nc(-c3ccco3)nc3c2CCNCC3)n[nH]1,-85.54
23,CN(C)CCN1CCOCC12CCN(C(=O)C1CC1)CC2.O=C(O)C(F)(F)F.O=C(O)C(F)(F)F,-16.92
24,CSc1ccc(-c2nc(CN3C[C@@H](C)NC[C@@H]3C)c(C)o2)cc1,-63.77

row,SMILES,Percent Effect [%]
1,CCCN1CCC(NCc2ccncc2)CC1,-53.14
2,Clc1cccc(N2CCC(NCc3ncc[nH]3)C2)c1 (stereo not drawn),65.12
3,O=C(COCCOc1ccccc1)NC1CCN(c2ccccn2)CC1,-45.63
4,COCCN(CC1CCCN(C2Cc3ccccc3C2)C1)C(=O)CO (stereo not drawn),58.68
5,CN1C[C@H](O)[C@]2(CCN(C(=O)NCc3ccccc3)C2)S1(=O)=O,-19.04
6,Fc1cccnc1N1CCC2(CNCCC2(F)F)C1 (stereo not drawn),45.04
7,Cc1cc(=O)n2nc(Oc3ccc(C#N)cc3Cl)sc2n1,19.91
8,COc1cc(CNC(C)Cn2cccn2)cc(OC)c1OC.Cl (stereo not drawn),-15.53
9,Cn1cc(CN2C[C@H]3CCC[C@@]3(COc3ccccn3)C2)cn1.O=C(O)C(F)(F)F.O=C(O)C(F)(F)F,64.46
10,Cc1cc(F)c(S(=O)(=O)NCCCN2CCC(O)CC2)cc1F,-91.17
11,O=C(Cn1ccc2ccc(Br)cc21)NC[C@@H]1CCCN2CCCC[C@H]12,78.77
12,CCOc1ccc2nc(CN3CCC(CNC(C)=O)C3)ccc2c1 (stereo not drawn),36.59
13,O=C(NCCOc1ccc(Cl)cn1)Nc1nccs1,-1.653
14,O=C(Cc1cccnc1)NCCSc1ccccc1F,-31.8
15,Cc1ccc(-c2nc(CN3CCn4c(nnc4C4CC4)C3)co2)c(C)c1,-40.53
16,CN1CCCC(CNS(=O)(=O)N2CCc3ccccc3C2)C1 (stereo not drawn),77.6
17,Cc1nn2cccnc2c1C(=O)N1CCCC(n2cccn2)C1 (stereo not drawn),-26.13
18,COc1ccccc1CNC(=O)N1CCN(Cc2cc(C)on2)CC1,-4.63
19,CC(NCCNS(=O)(=O)c1cccc(Cl)c1)C1CCOCC1 (stereo not drawn),24.26
20,Cc1ccc(N(C)CC(O)COCc2ccccc2)c(C)c1 (stereo not drawn),-54.55
21,CC(C)(O)CSCCNCc1ccc(Cl)c2cccnc12,66.02
